PubChem BioAssay (Tox21)
Records with an inconclusive call do not appear. The source made the active and inactive calls. Unless noted, calls come from the whole dose curve; as a rule, active = well fitted curve in the direction sought with a large enough effect in the repeat runs; inconclusive = weak or mixed curves; inactive = no such curve, though single readings can be large; an effect the other way counts as inactive or inconclusive.

Tests used:
[1] = qHTS assay to identify small molecule agonists of the peroxisome proliferator-activated receptor delta (PPARd) signaling pathway - cell viability counter screen (AID 743211); note: nearly all actives have a fitted effect of over 55% in size
How it was run: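 qHTS cell viability: PPARd-bla HEK293H; 17 h cpd, 37C; CellTiter-Glo, luminescence at 30 min RT.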

[2] = target: Peroxisome proliferator-activated receptor delta (Homo sapiens) (UniProt Q03181); assay: qHTS assay to identify small molecule agonists of the peroxisome proliferator-activated receptor delta (PPARd) signaling pathway (AID 743212; calls by dose curve)
Chain of Peroxisome proliferator-activated receptor delta (Homo sapiens) (Q03181 whole entry, looked up): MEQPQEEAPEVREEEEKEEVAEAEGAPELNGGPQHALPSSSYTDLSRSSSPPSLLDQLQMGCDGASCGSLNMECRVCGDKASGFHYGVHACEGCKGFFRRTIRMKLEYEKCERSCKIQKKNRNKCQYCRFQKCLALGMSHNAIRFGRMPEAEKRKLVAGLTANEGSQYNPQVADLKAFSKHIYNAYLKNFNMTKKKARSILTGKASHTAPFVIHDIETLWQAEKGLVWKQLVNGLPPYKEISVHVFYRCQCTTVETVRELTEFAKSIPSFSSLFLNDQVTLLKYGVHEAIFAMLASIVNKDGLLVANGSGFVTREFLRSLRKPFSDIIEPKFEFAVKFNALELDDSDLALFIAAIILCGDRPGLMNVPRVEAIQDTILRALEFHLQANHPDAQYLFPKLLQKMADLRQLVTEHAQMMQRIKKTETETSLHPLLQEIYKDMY
How it was run: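 A PPARd-bla HEK293H line with beta-lactamase under an Upstream Activator Sequence is treated with compounds at 37 C. Substrate loading for 2 h at room temperature precedes the fluorescence measurement.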

[3] = qHTS assay to identify small molecule antagonists of the peroxisome proliferator-activated receptor delta (PPARd) signaling pathway - cell viability counter screen (AID 743213); note: nearly all actives have a fitted effect of over 50% in size
How it was run: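 In this counter screen, HEK293H cells carrying a UAS-beta-lactamase reporter are co-treated with test compounds and 300 nM L165041 (final) for 17 h at 37 C; cell viability is quantified by CellTiter-Glo luminescence.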

[4] = target: Peroxisome proliferator-activated receptor delta (Homo sapiens) (UniProt Q03181); assay: qHTS assay to identify small molecule antagonists of the peroxisome proliferator-activated receptor delta (PPARd) signaling pathway (AID 743215; active = well fitted inhibition curve with a large enough effect in the signal ratio in the repeat runs, not every such curve was filed as active; the % refers to the signal ratio;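 note: cells stimulated with agonist L165041 at 300 nM final during compound exposure; series mostly up to about 62 µM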)
How it was run: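 With L165041 present at 300 nM final, compounds were incubated 17 h at 37 C on PPARd UAS-bla HEK293H cells. A FRET-based beta-lactamase substrate was then applied for 2 h at room temperature and fluorescence intensity recorded.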

[5] = qHTS assay to identify small molecule antagonists of the farnesoid-X-receptor (FXR) signaling pathway - cell viability counter screen (AID 743221; active = well fitted cell-killing curve with a large enough effect in the repeat runs, not every such curve was filed as active; note: nearly all actives have a fitted effect of over 50% in size)
How it was run: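 After a 5 h settling period, FXR-bla HEK 293T cells receive compound and chenodeoxycholic acid (50 uM final) and incubate 16 h at 37 C; CellTiter-Glo luminescence, read after 30 min at room temperature, reports cell viability.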

[6] = target: Vitamin D3 receptor (Homo sapiens) (UniProt P11473); assay: qHTS assay to identify small molecule antagonists of the vitamin D receptor (VDR) signaling pathway (AID 743223; active = well fitted inhibition curve with a large enough effect in the signal ratio in the repeat runs, not every such curve was filed as active; the % refers to the signal ratio)
Chain of Vitamin D3 receptor (Homo sapiens) (P11473 whole entry, looked up): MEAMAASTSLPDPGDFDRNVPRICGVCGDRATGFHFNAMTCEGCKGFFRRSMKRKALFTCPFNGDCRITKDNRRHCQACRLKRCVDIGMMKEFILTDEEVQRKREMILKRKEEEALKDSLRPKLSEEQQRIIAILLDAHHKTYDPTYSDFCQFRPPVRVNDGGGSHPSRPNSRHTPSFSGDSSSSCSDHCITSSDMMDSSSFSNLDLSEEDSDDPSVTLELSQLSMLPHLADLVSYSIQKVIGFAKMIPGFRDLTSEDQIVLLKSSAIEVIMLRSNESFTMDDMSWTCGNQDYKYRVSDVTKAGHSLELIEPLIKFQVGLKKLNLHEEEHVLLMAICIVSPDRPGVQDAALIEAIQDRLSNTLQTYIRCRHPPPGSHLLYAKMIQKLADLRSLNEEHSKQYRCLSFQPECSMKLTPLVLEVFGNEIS
How it was run: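 Reporter line VDR-bla; stimulus 1alpha,25-(OH)2 vitamin D3, 3 nM final; compound co-addition, 16 h 37C/5% CO2; LiveBLAzer B/G substrate 2 h RT; fluorescence intensity.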

[7] = target: Bile acid receptor (Homo sapiens) (UniProt Q96RI1); assay: qHTS assay to identify small molecule antagonists of the farnesoid-X-receptor (FXR) signaling pathway (AID 743217; active = well fitted inhibition curve with a large enough effect in the signal ratio in the repeat runs, not every such curve was filed as active; the % refers to the signal ratio; note: potency is the fitted concentration of half-maximal effect)
Chain of Bile acid receptor (Homo sapiens) (Q96RI1 whole entry, looked up): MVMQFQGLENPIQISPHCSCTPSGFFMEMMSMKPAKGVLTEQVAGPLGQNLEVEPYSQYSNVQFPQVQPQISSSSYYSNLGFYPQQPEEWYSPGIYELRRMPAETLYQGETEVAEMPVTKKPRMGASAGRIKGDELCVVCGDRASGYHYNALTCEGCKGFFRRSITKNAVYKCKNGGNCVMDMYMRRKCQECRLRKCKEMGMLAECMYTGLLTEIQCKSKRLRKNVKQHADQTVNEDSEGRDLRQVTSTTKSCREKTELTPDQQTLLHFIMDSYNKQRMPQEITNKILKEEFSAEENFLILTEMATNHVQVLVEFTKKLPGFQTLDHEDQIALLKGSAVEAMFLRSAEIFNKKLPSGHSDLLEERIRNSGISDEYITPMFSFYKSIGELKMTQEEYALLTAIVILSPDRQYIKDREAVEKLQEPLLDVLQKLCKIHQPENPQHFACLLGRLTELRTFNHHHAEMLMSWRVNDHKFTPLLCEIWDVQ
How it was run: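 In this cell-based antagonist screen, inhibition of CDCA-driven (50 uM final) UAS-beta-lactamase expression in HEK 293T cells was measured by FRET fluorescence following 16 h compound exposure at 37 °C.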

[8] = qHTS assay to identify small molecule agonists of the farnesoid-X-receptor (FXR) signaling pathway - cell viability counter screen (AID 743218); note: nearly all actives have a fitted effect of over 45% in size
How it was run: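 After 16 h at 37 C with test compounds, FXR-bla HEK 293T cells were given LiveBLAzer B/G substrate for 2 h at RT and then CellTiter-Glo; luminescence was taken after 30 min.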

[9] = target: Bile acid receptor (Homo sapiens) (UniProt Q96RI1); assay: qHTS assay to identify small molecule agonists of the farnesoid-X-receptor (FXR) signaling pathway (AID 743220; active = well fitted activation curve with a large enough effect in the signal ratio in the repeat runs, not every such curve was filed as active; the % refers to the signal ratio)
How it was run: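 Beta-lactamase reporter under UAS control in GeneBLAzer FXR HEK 293T cells (5000/well) measured with LiveBLAzer FRET substrate after 2 h at room temperature. Compound exposure lasted 16 h at 37C.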

[10] = target: Vitamin D3 receptor (Homo sapiens) (UniProt P11473); assay: qHTS assay to identify small molecule agonists of the vitamin D receptor (VDR) signaling pathway (AID 743222; calls by dose curve)
How it was run: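 VDR-bla cells were seeded, left 4 h, treated with compounds in DMSO for 16 h, incubated 2 h at RT with B/G FRET substrate, and read for fluorescence.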
% is set by controls: 0 for no effect and ±100 for the full control effect.

CCC(CC)CO
inactive: outcome [1] | outcome [2] | outcome [3] | outcome [4] | outcome [5] | outcome [6]

O=C(O)c1cc(Br)c(O)c(Br)c1
inactive: outcome [1] | outcome [2] | outcome [3] | Potency [7] | Potency [8] | Potency [9] | outcome [5] | outcome [10] | outcome [6]

CNS(=O)(=O)CCc1ccc2[nH]cc(C3CCN(C)CC3)c2c1
inactive: outcome [1] | outcome [2] | outcome [3] | outcome [4] | outcome [5] | outcome [10] | outcome [6]

Cc1ccc2ccc(Cl)cc2n1
inactive: outcome [1] | outcome [2] | outcome [3] | outcome [4] | Potency [8] | outcome [5] | outcome [10] | outcome [6]

CCCCOCCOC(=O)COc1nc(Cl)c(Cl)cc1Cl
inactive: outcome [1] | outcome [2] | outcome [3] | Potency [7] | Potency [8] | Potency [9] | outcome [5]

NS(=O)(=O)c1ccc(NC(=O)CCC(=O)O)cc1
inactive: outcome [1] | outcome [2] | outcome [3] | Potency [7] | Potency [8] | Potency [9] | outcome [5] | outcome [10]

CCCC/C=C\CCCCCCCCCC=O
inactive: outcome [1] | outcome [2] | outcome [3] | Potency [7] | Potency [8] | Potency [9] | outcome [5] | outcome [10] | outcome [6]

CCOC(=O)CC(=O)c1ccccc1
inactive: outcome [1] | outcome [2] | outcome [3] | outcome [4] | Potency [8] | outcome [5] | outcome [6]

Nc1ccc([N+](=O)[O-])c(N)c1
inactive: outcome [1] | outcome [2] | outcome [3] | outcome [4] | outcome [5] | outcome [10] | outcome [6]

COc1ccc(-c2cc(=O)c3c(O)cc(O[C@@H]4O[C@H](CO[C@@H]5O[C@@H](C)[C@H](O)[C@@H](O)[C@H]5O)[C@@H](O)[C@H](O)[C@H]4O)cc3o2)cc1O
inactive: outcome [1] | outcome [2] | outcome [3] | outcome [4] | Potency [8] | outcome [5] | outcome [10] | outcome [6]

C=CC(OCC)OCC
inactive: outcome [1] | outcome [2] | outcome [3] | outcome [4] | Potency [8] | outcome [5] | outcome [6]

O=C1c2ccccc2C(=O)N1CCl
inactive: outcome [1] | outcome [2] | outcome [3] | Potency [7] | Potency [8] | Potency [9] | outcome [5] | outcome [10]

COc1cc2c(cc1OC)[C@@H]1CC(=O)[C@@H](CC(C)C)CN1CC2
inactive: outcome [1] | outcome [2] | outcome [3] | outcome [4] | outcome [5] | outcome [6]

CC(C)OC(=O)CCCCC(=O)OC(C)C
inactive: outcome [1] | outcome [2] | outcome [3] | Potency [8] | Potency [9] | outcome [5] | outcome [10] | outcome [6]
active: Potency [7] 24.6 µM

Cc1ccc(S(=O)(=O)O)c(C)c1
inactive: outcome [1] | outcome [2] | outcome [3] | outcome [4] | Potency [8] | outcome [5] | outcome [10] | outcome [6]

CC(C)(C)NC(N)=O
inactive: outcome [1] | outcome [2] | outcome [3] | outcome [4] | outcome [5] | outcome [10]

Cc1ccccc1N=O
inactive: outcome [1] | outcome [2] | outcome [3] | Potency [7] | Potency [8] | Potency [9] | outcome [5] | outcome [10] | outcome [6]

CO[C@@H]1[C@@H](OC(N)=O)[C@@H](O)[C@H](Oc2ccc3c(O)c(NC(=O)c4ccc(O)c(CC=C(C)C)c4)c(=O)oc3c2C)OC1(C)C
inactive: outcome [1] | outcome [2] | outcome [3] | Potency [7] | Potency [8] | Potency [9] | outcome [5] | outcome [6]

O=C(CCN1CCN(CCO)CC1)N1c2ccccc2Sc2ccc(C(F)(F)F)cc21
inactive: outcome [1] | outcome [2] | outcome [3] | outcome [4] | outcome [5] | outcome [10] | outcome [6]

O=C(O)Cc1cn(-c2ccccc2)nc1-c1ccc(Cl)cc1
inactive: outcome [1] | outcome [2] | outcome [3] | outcome [4] | outcome [5]

CC(C)NCC(O)COc1cccc2[nH]ccc12 (stereo not given)
inactive: outcome [1] | outcome [2] | outcome [3] | outcome [4] | outcome [5] | outcome [6]

O=Cc1ccc(Cl)c(Cl)c1
inactive: outcome [1] | outcome [2] | outcome [3] | outcome [4] | Potency [8] | outcome [5] | outcome [10] | outcome [6]

CCCCCCOC(=O)CC
inactive: outcome [1] | outcome [2] | outcome [3] | Potency [7] | Potency [8] | Potency [9] | outcome [5] | outcome [10] | outcome [6]

O=C(OCC(COC(=O)c1cccnc1)(COC(=O)c1cccnc1)COC(=O)c1cccnc1)c1cccnc1
inactive: outcome [1] | outcome [2] | outcome [3] | outcome [4] | outcome [5] | outcome [6]

COC(=O)C1CC(=O)C(C(=O)OC)CC1=O (stereo not given)
inactive: activity change, negative = cytotoxicity [1] -4.27% [at 5.95 µM] | activation [2] 3.55% [at 5.95 µM] | viability change, negative = cytotoxic [3] -19.8% [at 6.26 µM] | ratio activity, negative = inhibition [4] -19.7% [at 6.26 µM] | viability change, negative = cytotoxic [8] 25% [at 5.95 µM] | activity change, negative = cytotoxicity [5] -3.4% [at 5.95 µM] | activity change, negative = inhibition [6] 0.852% [at 6.95 µM]

O=C(OCC1(COC(=O)c2cccnc2)CCCC(COC(=O)c2cccnc2)(COC(=O)c2cccnc2)C1O)c1cccnc1
inactive: outcome [1] | outcome [2] | outcome [3] | outcome [4] | outcome [5] | outcome [10]

CC(=O)/C=C/C1C(C)=CCC(C)C1(C)C (stereo not given)
inactive: outcome [1] | outcome [2] | outcome [3] | Potency [8] | outcome [5] | outcome [10]

CNC(=O)[C@H]1O[C@@H](n2cnc3c(NCc4cc(Cl)ccc4OCc4cc(C)no4)ncnc32)[C@H](O)[C@@H]1N
inactive: outcome [1] | outcome [2] | outcome [3] | Potency [7] | Potency [9] | outcome [5] | outcome [10] | outcome [6]

CC(C)CC(=O)O
inactive: outcome [1] | outcome [2] | outcome [3] | Potency [8] | outcome [5] | outcome [6]

CCCCOC(=O)c1ccccc1
inactive: outcome [1] | outcome [2] | outcome [3] | Potency [8] | outcome [5] | outcome [6]

C=C(C)C(=O)OCc1ccccc1
inactive: outcome [1] | outcome [2] | outcome [3] | Potency [7] | Potency [9] | outcome [5] | outcome [10] | outcome [6]
